Screening results deposited in PubChem by several laboratories.
Mdm2 MdmX PPI = inhibitors of human Mdm2/MdmX interaction; O15151+Q00987; SaOS-2 split-luciferase Mdm2/MdmX complementation, luminescence; inhibition, % at 8 µM; 330,000 tested, 3% active; AID 485346;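 active = inhibition of at least 50% at 8 µM in the primary screen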
Target sequence (O15151 whole entry, looked up): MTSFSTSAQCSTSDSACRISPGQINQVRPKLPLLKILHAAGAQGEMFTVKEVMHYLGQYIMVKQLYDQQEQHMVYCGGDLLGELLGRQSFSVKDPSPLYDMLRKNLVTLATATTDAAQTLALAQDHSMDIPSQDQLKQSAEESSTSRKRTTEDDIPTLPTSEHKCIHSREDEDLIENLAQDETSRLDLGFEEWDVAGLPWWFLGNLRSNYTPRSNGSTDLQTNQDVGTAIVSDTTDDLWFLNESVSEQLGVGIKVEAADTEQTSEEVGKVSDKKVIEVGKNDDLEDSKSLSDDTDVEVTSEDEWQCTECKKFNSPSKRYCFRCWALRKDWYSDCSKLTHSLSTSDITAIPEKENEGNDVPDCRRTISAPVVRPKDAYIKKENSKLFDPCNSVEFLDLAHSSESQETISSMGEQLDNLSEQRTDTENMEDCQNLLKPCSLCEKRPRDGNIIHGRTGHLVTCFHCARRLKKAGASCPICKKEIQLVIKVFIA
Target sequence (Q00987 whole entry, looked up): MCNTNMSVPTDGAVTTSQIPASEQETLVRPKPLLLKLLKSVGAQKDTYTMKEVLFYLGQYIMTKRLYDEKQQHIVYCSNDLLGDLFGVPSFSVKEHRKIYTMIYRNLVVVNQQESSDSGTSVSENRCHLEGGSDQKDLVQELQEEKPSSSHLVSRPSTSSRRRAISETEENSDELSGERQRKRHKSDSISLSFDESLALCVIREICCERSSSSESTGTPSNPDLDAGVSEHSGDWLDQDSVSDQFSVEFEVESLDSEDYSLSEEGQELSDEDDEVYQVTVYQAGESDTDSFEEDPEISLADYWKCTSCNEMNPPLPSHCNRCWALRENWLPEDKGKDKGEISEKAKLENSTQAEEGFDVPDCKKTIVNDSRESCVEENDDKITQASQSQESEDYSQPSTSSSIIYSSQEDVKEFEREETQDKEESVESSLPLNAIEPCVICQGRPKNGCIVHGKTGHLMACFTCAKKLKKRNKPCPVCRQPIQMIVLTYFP
ABHD5 PLIN5 PPI = inhibitors of human ABHD5-perilipin-5 interaction; Q00G26+Q8WTS1; Split G. princeps luciferase complementation, luminescence, 4 h; inhibition, % at 4 µM; 360,000 tested, 0.78% active; AID 602281;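 active = inhibition above the mean inhibition across every tested compound plus 3 SD, cut at about 22% in these data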;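 note: 0% = DMSO only wells and the 100% control is not disclosed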
HIF-2a block = inhibitors of HIF-2a; 786-0 RCC cells HIF-2a reporter, luciferase luminescence, overnight; inhibition, % at 18.8 µM; 360,000 tested, 0.72% active;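 active = inhibition of the luminescence signal of 40% or more relative to plate controls, in a single-dose primary screen at 18.75 µM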
CF NFkB block = blocks PAF-induced NF-kB reporter in cystic fibrosis cells. KKLEB NF-kB-GFP reporter, GFP fluorescence overnight. inhibition, % at 5 µM. 360,000 tested, 0.86% active;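 active = at least 50% inhibition at 5 µM, scaled per plate between neutral and stimulator controls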;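 note: PAF is a Pseudomonas aeruginosa culture filtrate used as stimulus; plate controls were PAF-stimulated DMSO wells for no effect and unstimulated DMSO wells for full effect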
Peg3 prom inh = inhibitors of Peg3 promoter. HeLa PEG-Prom luciferase reporter, luminescence, overnight. inhibition, % at 20 µM. 360,000 tested, 1.7% active. AID 588405;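 active = inhibition of at least 50% at 20 µM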
KKLEB tox = counter-screen for CF NF-kB inhibitors: cytotoxicity; KKLEB CF airway cells viability, ATPlite luminescence, overnight; active compounds read low; cells stimulated with P. aeruginosa culture filtrate; activity change (cytotoxicity), % at 5 µM; 360,000 tested, 0.36% active;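 active = corrected activity change at or below -50% at 5 µM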
Mdm2-MdmX conf = confirmation of human Mdm2/MdmX interaction inhibitors | shares compounds with Mdm2 MdmX PPI | Mdm2-MdmX binding, luminescent assay | inhibition, % at 8 µM | 10,000 tested, 55% active | AID 489028; in the data active = inhibition above about 40%
Full FLuc ctr = full-length luciferase inhibition in Mdm2/MdmX counter-screen. shares compounds with Mdm2 MdmX PPI. SaOS-2 full-length luciferase counterscreen, luminescence. inhibition, % at 8 µM. 6,200 tested, 77% active. AID 504607;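 active = mean inhibition at 8 µM reaching about 37%, which flags the compound as non-specific, limit read from the data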;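 note: p53-null SaOS-2 cells with luciferase driven by a doxycycline-inducible promoter; compound on cells about two nights before reading with doxycycline added after day one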
* = called active by the depositor; x = not tested or not shown. Most compounds without a hit are left out; they make up all but 4.6% or so of the library.

SMILES	Mdm2 MdmX PPI	ABHD5 PLIN5 PPI	HIF-2a block	CF NFkB block	Peg3 prom inh	KKLEB tox	Mdm2-MdmX conf	Full FLuc ctr
COc1ccc(CCNc2cc(C)nc3c(-c4ccccc4)cnn23)cc1OC	68.1*	2.2	-103.5	13.3	-67.6	-3.7	31.6	x
CN(C(=O)COC(=O)c1ccc(C(C)(C)C)cc1)C1CCS(=O)(=O)C1 (stereo not drawn)	29.2	8.6	1.6	-11.5	-9.6	12.8	x	x
CN(C)c1ccc(-c2nnn(CC(=O)NCc3ccc4c(c3)OCO4)n2)cc1	8.2	-0.6	-38.7	-2.8	-122.2	0.0	x	x
CC1Oc2cc3oc4c(O)c5c(cc4c(=O)c3c(O)c2C1(C)C)C=CC(C)(C)O5 (stereo not drawn)	17.5	x	x	x	x	x	x	x
CC(C)CCn1c(Sc2nc3ccccc3o2)nc2c1c(=O)[nH]c(=O)n2C	61.0*	5.8	-33.6	19.7	-98.2	-33.0	45.6*	41.2*
COCCCNC(=O)C1=CCN(S(=O)(=O)c2ccc(OC)cc2)CC1	7.1	1.1	5.0	-5.7	4.1	-0.5	x	x
COc1ccc(C(=O)Nc2nc(-c3ccccc3)c(C(C)=O)s2)c(OC)c1	57.9*	2.1	-35.2	21.3	-74.9	-12.7	20.9	113.0*
CCC(=O)NC(c1cccs1)c1cc(Cl)c2ccccc2c1O (stereo not drawn)	12.4	-10.0	7.6	22.1	19.4	-4.3	x	x
O=C(C1=C[C@@H](c2csc3ccccc23)C[C@@H](OCc2ccc(CO)cc2)O1)N1CCN(Cc2ccc3c(c2)OCO3)CC1	53.5*	-4.1	20.2	9.8	6.0	-17.2	46.1*	53.1*
O=C(/C=C/c1cn(-c2ccccc2)nc1-c1cccnc1)c1ccco1	51.5*	13.4	29.9	32.0	42.6	-6.2	33.6	x
CC(C)(C)C(=O)NC(=S)Nc1cc(C(F)(F)F)ccc1N1CCOCC1	7.4	-2.3	25.8	31.9	25.0	-19.2	x	x
Cc1cc(C)cc(NC(=O)CCn2c(=S)[nH]c3ccccc3c2=O)c1	64.6*	-2.5	-14.0	-2.6	-5.3	-10.6	15.2	x
Cc1ccc(Cl)c(NC(=O)CCl)c1Cl	10.8	0.7	17.6	-1.4	23.0	-5.7	x	x
C=CCn1c(=N)n(CC(O)COc2ccccc2OC)c2ccccc21 (stereo not drawn)	23.9	10.4	10.2	-0.1	12.3	-11.5	x	x
COc1ccc2c3n(nc2c1)CCN=C3c1cc(Cl)c(N)c(Cl)c1	64.8*	3.1	21.6	33.8	35.1	-26.1	62.2*	65.1*
Cc1cccn2c(=O)c(C=O)c(N3CCC4(CC3)OCCO4)nc12	23.6	1.7	14.9	0.9	15.9	-8.9	x	x
CCOc1ccc(NC(=O)C(C)NS(=O)(=O)c2ccc(NC(C)=O)cc2)cc1 (stereo not drawn)	-22.4	-3.9	4.2	-22.6	4.1	9.2	x	x
CCC(=O)Nc1ccc(NC(=S)NC(=O)c2oc3ccccc3c2C)cc1	72.0*	-0.4	-2.3	1.3	-4.7	-15.6	-17.1	x
Cc1nnc2c3ccccc3c(-c3cccs3)nn12	54.1*	8.0	-44.7	-112.1	-0.2	-8.2	35.3	53.4*
O=[N+]([O-])c1ccc(Sc2nnnn2-c2ccccc2)nc1	60.5*	x	x	x	x	x	47.3*	78.6*
CCn1c(CC(=O)Nc2ccc(C)c(Cl)c2)nnc1SCC(=O)Nc1nc(C)cs1	62.8*	5.8	-4.4	1.8	18.7	1.5	-1.9	x
CC(C)C[C@@H](CN1CCC[C@@H]1CN1C(=S)NC[C@@H]1Cc1ccc(O)cc1)N1C[C@H](Cc2ccccc2)N(CCc2ccccc2)C1=S	x	18.9	3.2	37.2	3.9	-13.7	x	x
CCc1cccc(NS(=O)(=O)c2c(C)nc3sc(CC)nn3c2=O)c1	53.0*	2.3	10.8	0.4	7.6	0.9	2.5	x
COCCCNC(=O)c1ccc2c3c(onc13)-c1ccccc1C2=O	-67.7	-11.2	-142.2	9.5	-134.7	5.6	x	x
CC1CN(C(=O)CCC(=O)NCc2ccccn2)c2ccccc2O1 (stereo not drawn)	24.7	1.2	2.7	7.3	7.0	-15.4	x	x
SMILES	Mdm2 MdmX PPI	ABHD5 PLIN5 PPI	HIF-2a block	CF NFkB block	Peg3 prom inh	KKLEB tox	Mdm2-MdmX conf	Full FLuc ctr
COc1ccc(-c2cc3c(=O)n(CC(=O)NCCCN4CCC(N5CCCCC5)CC4)ncn3n2)cc1	67.5*	-2.9	-60.5	-0.1	-120.8	-9.4	26.3	x
COc1ccc(NC2=NCC(=O)N2Cc2cccs2)cc1	55.5*	0.2	-5.5	-19.3	9.4	-8.9	1.8	x
COc1ccc(CN2C(=O)c3ccccc3C(/C=N/OCc3ccc(Cl)cc3)C2=O)cc1 (stereo not drawn)	66.6*	-4.1	-25.6	-0.3	-11.2	8.7	14.2	x
COC(=O)c1ccccc1NC(=O)c1nc(S(=O)(=O)Cc2ccccc2)ncc1Cl	98.3*	-1.5	-33.3	95.7*	91.8*	-95.1*	90.8*	67.0*
Cc1nc(Nc2ccc(Cl)cc2Cl)sc1C(=O)Nc1ccccc1	33.2	-4.8	-81.8	-24.3	-44.2	11.3	x	x
CCN(CC(=O)NCc1ccc(F)cc1)C(=O)/C=C/c1ccc(OC)c(S(=O)(=O)NC(C)C)c1	55.9*	-2.7	18.9	12.7	10.3	-6.0	55.5*	61.0*
Cc1c(Cc2ccc3c(c2)OCO3)sc(NC(=O)c2ccc3ccccc3c2)c1C(N)=O	80.5*	5.1	-11.7	11.8	-7.3	-21.0	-11.3	x
Cc1nc2c(c(C)nn2-c2ccccc2)c(C)c1CCC(=O)Nc1ccc(CN2CCCC2)cc1	63.8*	18.2	23.4	31.6	55.3*	-5.2	35.0	53.0*
CCN(CC)CCN1CCN(c2cnc(C)cn2)CC1	x	-8.0	1.0	-8.3	6.3	1.8	x	x
Cc1ccc(NC(=O)CN2C(=O)NC3(CCCc4ccccc43)C2=O)c(C)c1 (stereo not drawn)	6.5	-3.3	-6.4	-23.8	-1.6	2.6	x	x
COc1ccccc1OCC(O)Cn1c(=N)n(Cc2ccccc2)c2ccccc21 (stereo not drawn)	39.0	4.4	14.9	1.0	32.5	-5.4	x	x
O=C1N/C(=N/N=C/c2ccccc2O)SC1Cc1ccc(F)cc1 (stereo not drawn)	70.7*	-0.9	26.8	12.6	36.0	1.0	53.3*	9.6
O=[N+]([O-])c1ccc(-c2ccc(/C=N/c3c(-c4ccco4)nc4ccccn34)o2)cc1	6.4	-1.8	-145.5	-14.9	-104.4	0.1	x	x
Cc1ccc(NC(=O)CN(C)C(=O)COc2ccccc2-c2ccccc2)cc1	-6.1	4.0	0.9	-14.5	15.3	5.6	x	x
CC(=O)c1c(O)cc(O)cc1CC(=O)O	7.8	6.0	4.7	0.1	1.9	4.2	x	x
